# “And” between values parts separate entries of the source, which are not always exact repeats. Equal values may be shown once. Results filed as inconclusive are left out. A call without a number means that no potency is given here. The source holds several records for some structures; these can differ, active in one and inactive in another. The source made the active and inactive calls. The call rests on the fitted dose curve; in most records, active means well fitted curve in the direction sought with a large enough effect in the repeat runs; inconclusive means weak or mixed curves; inactive means no such curve, though single readings can be large; an effect the other way counts as inactive or inconclusive.
# Tests used:
# [1] = qHTS RealTime-Glo MT Cell Viability Assay in HEK293 cells - 16 hour (AID 1224872); further: top concentration of the series differs between compounds; nearly all actives have a fitted effect of over 50% in size
# Procedure, shortened: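 Homogeneous bioluminescent viability format in HEK293 cells (600 cells/well). Following 5 h at 37 C/5% CO2, 23 nL compound was pintooled; the signal was measured repeatedly during 40 h incubation.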
# [2] = qHTS RealTime-Glo MT Cell Viability Assay in HepG2 cells - 8 hour (AID 1224873); further: nearly all actives have a fitted effect of over 55% in size
# Procedure, shortened: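 HepG2 cells mixed with RealTime-Glo MT reagents (NanoLuc plus cell-permeant prosubstrate) were seeded at 600 cells/well, incubated 5 h at 37 C/5% CO2, then pinned with compounds in DMSO; nonlytic luminescence tracked viability during 40 h treatment.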
# [3] = qHTS RealTime-Glo MT Cell Viability Assay in HEK293 cells - 40 hour (AID 1224874); conditions: RealTime-Glo luminescence; max response: stronger effect = lower value; further: nearly all actives have a fitted effect of over 50% in size; further: potency means the concentration at half of the fitted maximal effect
# Procedure, shortened: (§1)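 Viable HEK293 cells reduce a cell-permeant prosubstrate; the product diffuses out and is consumed by NanoLuc in the medium to give light. Compounds went in after a 5 h incubation and plates were read over the treatment course.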
# [4] = A CellTox Green Cytotoxicity Assay to monitor cytotoxicity in HEK293 cells - 24 hour (AID 1224875); further: nearly all actives have a fitted effect of over 45% in size; further: potency means the concentration at half of the fitted maximal effect
# Procedure, shortened: (§2)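 Fluorescence intensity, read at 0, 8, 16, 24, 32 and 40 h of compound treatment, reflected dye binding to DNA of dead HEK293 cells; compounds (23 nL, DMSO) were added 5 h after plating cells with reagent.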
# [5] = A CellTox Green Cytotoxicity Assay to monitor cytotoxicity in HepG2 cells - 16 hour (AID 1224876); further: nearly all actives have a fitted effect of over 45% in size; further: potency means the concentration at half of the fitted maximal effect
# Procedure, shortened: (§3)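 Using 1536-well format, dye-containing HepG2 suspension was seeded, allowed 5 h at 37 C/5% CO2, dosed by pintool with compounds, positive and negative controls, and imaged for fluorescence across 40 h.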
# [6] = qHTS RealTime-Glo MT Cell Viability Assay in HepG2 cells - 32 hour (AID 1224877); further: nearly all actives have a fitted effect of over 55% in size; further: potency means the concentration at half of the fitted maximal effect
# Procedure, shortened: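 Cell number in HepG2 cultures estimated from NanoLuc luminescence generated by metabolic reduction of a prosubstrate by living cells. The homogeneous, nonlytic format allowed repeated reads at 0, 8, 16, 24, 32 and 40 h of compound exposure.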
# [7] = A CellTox Green Cytotoxicity Assay to monitor cytotoxicity in HepG2 cells - 24 hour (AID 1224878); further: nearly all actives have a fitted effect of over 45% in size; further: potency means the concentration at half of the fitted maximal effect
# Procedure, shortened: as §3
# [8] = A CellTox Green Cytotoxicity Assay to monitor cytotoxicity in HepG2 cells - 40 hour (AID 1224879); further: nearly all actives have a fitted effect of over 40% in size; further: potency means the concentration at half of the fitted maximal effect
# Procedure, shortened: as §3
# [9] = qHTS RealTime-Glo MT Cell Viability Assay in HEK293 cells - 0 hour (AID 1224880); further: top concentration of the series differs between compounds; nearly all actives have a fitted effect of over 45% in size
# Procedure, shortened: as §1
# [10] = A CellTox Green Cytotoxicity Assay to monitor cytotoxicity in HEK293 cells - 32 hour (AID 1224881); further: nearly all actives have a fitted effect of over 40% in size; further: potency means the concentration at half of the fitted maximal effect
# Procedure, shortened: as §2
SMILES,Potency [1],Potency [2],max response [3],Potency [4],Potency [5],Potency [6],Potency [7],Potency [8],Potency [9],Potency [10],Potency [3]
CC(C)[N+](C)(CCOC(=O)C1c2ccccc2Oc2ccccc21)C(C)C,inactive,inactive,-23.6% (inactive) and -15.1% (inactive),inactive,inactive,inactive,inactive,inactive,inactive,inactive,–
C/C=C/C(=O)N(CC)c1ccccc1C,inactive,inactive,1.07% (inactive) and 4.13% (inactive),inactive,inactive,inactive,inactive,inactive,inactive,inactive,–
CCCCCC=O,inactive,inactive,-0.468% (inactive) and 7.09% (inactive),inactive,inactive,inactive,inactive,inactive,inactive,inactive,–
CCCCCCC(C)O (stereo not given),inactive,inactive,1.85% (inactive) and 4.03% (inactive),inactive,inactive,inactive,inactive,inactive,inactive,inactive,–
[O-]/[N+](=N\O)c1ccccc1,inactive,inactive,2.42% (inactive) and -11.8% (inactive),inactive,inactive,inactive,inactive,inactive,inactive,inactive,–
CCc1cccc2c3c([nH]c12)C(CC)(CC(=O)O)OCC3 (stereo not given),inactive,inactive,0.853% (inactive) and 0.265% (inactive),inactive,inactive,inactive,inactive,inactive,inactive,inactive,–
C1COCCN1,inactive,inactive,-0.365% (inactive) and -12.5% (inactive) and 10.6% (inactive),inactive,inactive,inactive,inactive,inactive,inactive,inactive,–
Cc1ccc(S(=O)(=O)O)cc1C,inactive,inactive,-0.252% (inactive) and 9.18% (inactive),inactive,inactive,inactive,inactive,inactive,inactive,inactive,–
Cc1ccc(C(C)(C)C)c(O)c1,inactive,inactive,-23.8% (inactive) and -20.7% (inactive),23.8 µM (active) and 24.5 µM (active),38.9 µM (active),inactive,38.9 µM (active),34.7 µM (active),inactive,23.8 µM (active) and 21.9 µM (active),–
Cc1ccc2c(c1)C(=O)OC2=O,inactive,inactive,5.67% (inactive) and 0.571% (inactive),inactive,inactive,inactive,inactive,inactive,inactive,inactive,–
O=C(O)COCCN1CCN(C(c2ccccc2)c2ccc(Cl)cc2)CC1 (stereo not given),inactive,inactive,5.07% (inactive) and 2.04% (inactive),inactive,inactive,inactive,inactive,inactive,inactive,inactive,–
O=Cc1ccccc1C=O,inactive,inactive,0.419% (inactive),inactive,inactive,inactive,24.5 µM (active) and inactive,21.9 µM (active) and inactive,inactive,inactive,–
NCCS(=O)(=O)O,inactive,inactive,13.2% (inactive) and 2.94% (inactive),inactive,inactive,inactive,inactive,inactive,inactive,inactive,–
COCCOCCOCCO,inactive,inactive,4.57% (inactive) and 6.41% (inactive),inactive,inactive,inactive,inactive,inactive,inactive,inactive,–
OCCNCCO,inactive,inactive,4.46% (inactive) and 5.31% (inactive),inactive,inactive,inactive,inactive,inactive,inactive,inactive,–
CC(C)(Oc1ccc(Cl)cc1)C(=O)O,inactive,inactive,6.25% (inactive) and 5.25% (inactive),inactive,inactive,inactive,inactive,inactive,inactive,inactive,–
C=CCCCCCCCCCC,inactive,inactive,3.4% (inactive) and -2.24% (inactive),inactive,inactive,inactive,inactive,inactive,inactive,inactive,–
CN(Cc1cnc2nc(N)nc(N)c2n1)c1ccc(C(=O)N[C@@H](CCC(=O)O)C(=O)O)cc1,inactive,inactive,–,inactive,inactive,inactive,inactive,inactive,inactive,inactive,49 nM (active) and 53.5 nM (active)
CC(=O)Oc1c(C)c(C)c2c(c1C)CC[C@@](C)(CCC[C@H](C)CCC[C@H](C)CCCC(C)C)O2,inactive,inactive,0.83% (inactive) and -4.95% (inactive),inactive,inactive,inactive,inactive,inactive,inactive,inactive,–

SMILES,Potency [1],Potency [2],max response [3],Potency [4],Potency [5],Potency [6],Potency [7],Potency [8],Potency [9],Potency [10],Potency [3]
C[C@]12C=CC(=O)C=C1CC[C@H]1[C@@H]3C[C@@H](O)[C@](O)(C(=O)CO)[C@@]3(C)C[C@H](O)[C@@]12F,inactive,inactive,1.25% (inactive) and 4.53% (inactive),inactive,inactive,inactive,inactive,inactive,inactive,inactive,–
ClC/C=C/CCl,inactive,inactive,18.6% (inactive) and 9.13% (inactive),inactive,inactive,inactive,inactive,inactive,inactive,inactive,–
CC1=CC(C)(C)Nc2ccccc21,inactive,inactive,5.64% (inactive) and -19.8% (inactive),inactive,inactive,inactive,inactive,inactive,inactive,inactive,–
O=C(O)c1ccc(O)cc1,inactive,inactive,-0.345% (inactive) and 9.29% (inactive),inactive,inactive,inactive,inactive,inactive,inactive,inactive,–
NC[C@H](O)c1ccc(O)c(O)c1,inactive,inactive,-0.0212% (inactive) and 2.99% (inactive),inactive,inactive,inactive,inactive,inactive,inactive,inactive,–
Cc1ccc(C)c(O)c1,inactive,inactive,1.95% (inactive) and 4.96% (inactive),inactive,inactive,inactive,inactive,inactive,inactive,inactive,–
Clc1ccc(Sc2cc(Cl)c(Cl)cc2Cl)cc1,inactive,inactive,-26.8% (inactive) and 1% (inactive),inactive,inactive,inactive,inactive,inactive,inactive,inactive,–
CC[C@]12CCCN3CCc4c(n(c5ccccc45)[C@@](O)(C(=O)OC)C1)[C@@H]32,inactive,inactive,-23.5% (inactive),inactive,inactive,inactive,inactive,inactive,inactive,inactive,–
COC(=O)CC(=O)OC,inactive,inactive,2.65% (inactive) and 1% (inactive),inactive,inactive,inactive,inactive,inactive,inactive,inactive,–
C=CCOC(=O)C(=C)C,inactive,inactive,2.76% (inactive) and 2.11% (inactive),inactive,inactive,inactive,inactive,inactive,inactive,inactive,–
NCCN,inactive,inactive,7.37% (inactive) and 0.29% (inactive),inactive,inactive,inactive and 21.9 µM (active),inactive,inactive,inactive,inactive,–
CC(C)[C@@H]1CC[C@@H](C)CC1=O,inactive,inactive,-0.963% (inactive) and 5.54% (inactive),inactive,inactive,inactive,inactive,inactive,inactive,inactive,–
CCCCCCOCCOCCO,inactive,inactive,4% (inactive) and -0.302% (inactive),inactive,inactive,inactive,inactive,inactive,inactive,inactive,–
c1ccc2cc3ccccc3cc2c1,inactive,inactive,1.77% (inactive) and 23.2% (inactive),inactive,inactive,inactive,inactive,inactive,inactive,inactive,–
CCCOCCO,inactive,inactive,2.92% (inactive) and 1.86% (inactive),inactive,inactive,inactive,inactive,inactive,inactive,inactive,–
Nc1cc(Cl)c(N)c(Cl)c1,inactive,inactive,25.2% (inactive),inactive,inactive,inactive,inactive,inactive,inactive,inactive,–
C=CC(=O)OCCCC,inactive,inactive,6.68% (inactive) and 3.94% (inactive),inactive,inactive,inactive,inactive,inactive,inactive,inactive,–
Nc1ccc2c(c1)C(=O)c1ccccc1C2=O,inactive,inactive,-23.1% (inactive) and -12.6% (inactive),inactive,inactive,inactive,inactive,inactive,inactive,inactive,–

# — PubChem BioAssay (Tox21)
